This note sets out measurements from PubChem BioAssay (Tox21).

Unmarked numbers belong to inactive results. Records with an inconclusive call do not appear. Activity calls are given as the source filed them. Unless noted, calls follow the shape of the dose curve; as a rule, active = well fitted curve in the direction sought with a large enough effect in the repeat runs; inconclusive = weak or mixed curves; inactive = no such curve, though single readings can be large; an effect the other way counts as inactive or inconclusive.

A short description of experiment [1]: qHTS assay to identify small molecule agonists of the hypoxia (HIF-1) signaling pathway - cell viability counter screen (AID 1224844; calls by dose curve; also: nearly all actives have a fitted effect of over 50% in size). The essentials: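 HRE-bla ME-180 cells in medium with 0.5% dialyzed FBS were preincubated 5 hrs at 37C, exposed to compounds for 17 hrs, then viability was read as CellTiter-Glo luminescence after 30 min at room temperature, in the reporter wells.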
For orientation: qHTS replaces the single test concentration by a dilution series.

Experiment [2] can be described thus: qHTS assay to identify small molecule agonists of H2AX (AID 1224845; active = well fitted activation curve with a large enough effect in the signal ratio in the repeat runs, not every such curve was filed as active; the % refers to the signal ratio; also: potency is read from the fitted curve at half-maximal effect). The essentials: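 Phospho-H2AX Ser139 measured by HTRF (ex 320 nm; em 665 and 620 nm) after 24 hr antibody incubation. Compounds, 15 concentrations, 0.76% DMSO, were applied to CHO-K1 cells for 3hr at 37C before lysis.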
A short description of experiment [3]: qHTS assay to identify small molecule agonists of the hypoxia (HIF-1) signaling pathway (AID 1224846; active = well fitted activation curve with a large enough effect in the signal ratio in the repeat runs, not every such curve was filed as active; the % refers to the signal ratio). The procedure, abridged: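 HRE-bla ME-180 cells (beta-lactamase reporter under hypoxia response element) were plated at 2,000 cells/well in medium with 0.5% dialyzed FBS, rested 5 hrs, then given compounds in DMSO for 17 hrs at 37C, 5% CO2. Reporter induction was read with CCF4-AM FRET substrate.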

A short description of experiment [4]: qHTS assay to identify small molecule agonists of H2AX - cell viability counter screen (AID 1224847; calls by dose curve;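 also: wild-type CHO-K1 cells; top concentration of the series differs between compounds; nearly all actives have a fitted effect of over 30% in size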). The essentials:
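CHO-K1 wt, 1000 cells/well, o/n 37C; cpds 15 conc, 3 h 37C, 0.76% DMSO; CellTiter-Glo, 30 min RT, luminescence.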

A short description of experiment [5]: qHTS RealTime-Glo MT Cell Viability Assay in HepG2 cells - 24 hour (AID 1224867). Also: nearly all actives have a fitted effect of over 50% in size. The procedure, abridged:
(§1)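 Real-time, nonlytic viability: 600 HepG2 cells/well mixed with NanoLuc enzyme plus prosubstrate; 5 h settle, compound (DMSO) added by pintool; luminescence monitored over 40 h at 37 C.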

The nature of experiment [6]: qHTS RealTime-Glo MT Cell Viability Assay in HEK293 cells - 32 hour (AID 1224868). Also: nearly all actives have a fitted effect of over 50% in size. Also: potency is read from the fitted curve at half-maximal effect. The procedure, abridged:
(§2)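 Cells + reagent dispensed (600 cells/well, HEK293) → 5 h at 37 C/5% CO2 → 23 nL compound in DMSO pinned → 40 h at 37 C → luminescence read at 0, 8, 16, 24, 32, 40 h.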

The nature of experiment [7]: A CellTox Green Cytotoxicity Assay to monitor cytotoxicity in HEK293 cells - 0 hour (AID 1224869). Also: nearly all actives have a fitted effect of over 50% in size. The essentials: (§3)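 HEK293 cells premixed with CellTox Green dye were seeded at 600 cells/well and left 5 h at 37 C/5% CO2 before pin transfer of 23 nL compound in DMSO. Fluorescence from dye bound to dead-cell DNA was read during 40 h treatment.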
The nature of experiment [8]: qHTS RealTime-Glo MT Cell Viability Assay in HepG2 cells - 40 hour (AID 1224870). Also: nearly all actives have a fitted effect of over 50% in size. The procedure, abridged: (§4)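 Real-time viability: cells seeded at 600 per well together with NanoLuc and cell-permeant prosubstrate, compounds added after 5 h incubation. Luminescence tracked at 0, 8, 16, 24, 32 and 40 h of exposure.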
The nature of experiment [9]: A CellTox Green Cytotoxicity Assay to monitor cytotoxicity in HEK293 cells - 40 hour (AID 1224871). Also: nearly all actives have a fitted effect of over 45% in size. The procedure, abridged:
as §3

Experiment [10] is described as follows: qHTS RealTime-Glo MT Cell Viability Assay in HEK293 cells - 16 hour (AID 1224872). Also: nearly all actives have a fitted effect of over 50% in size. Also: potency is read from the fitted curve at half-maximal effect. The procedure, abridged: as §2
A short description of experiment [11]: qHTS RealTime-Glo MT Cell Viability Assay in HepG2 cells - 8 hour (AID 1224873). Also: nearly all actives have a fitted effect of over 55% in size. The essentials: as §4
Experiment [12] can be described thus: qHTS RealTime-Glo MT Cell Viability Assay in HEK293 cells - 40 hour (AID 1224874). Also: nearly all actives have a fitted effect of over 50% in size. Also: potency is read from the fitted curve at half-maximal effect. The conditions noted are these: RealTime-Glo luminescence; max response: hits give low values. The essentials: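 HEK293 cells mixed with RealTime-Glo reagents (NanoLuc plus cell-permeant prosubstrate) at 600 cells/well, preincubated 5 h at 37 C/5% CO2, then given 23 nL compound in DMSO. Nonlytic luminescence from viable cells was read at 0, 8, 16, 24, 32 and 40 h.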

Experiment [13] can be described thus: A CellTox Green Cytotoxicity Assay to monitor cytotoxicity in HEK293 cells - 24 hour (AID 1224875). Also: nearly all actives have a fitted effect of over 45% in size. The procedure, abridged:
as §3

Experiment [14] is described as follows: A CellTox Green Cytotoxicity Assay to monitor cytotoxicity in HepG2 cells - 16 hour (AID 1224876). Also: nearly all actives have a fitted effect of over 45% in size. The procedure, abridged:
(§5)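 HepG2 cells were seeded together with the CellTox Green dye at 600 cells/well, left 5 h at 37 C/5% CO2, then given compounds in DMSO. Fluorescence from dye bound to dead-cell DNA was read repeatedly over 40 h of treatment at 37 C.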

The nature of experiment [15]: qHTS RealTime-Glo MT Cell Viability Assay in HepG2 cells - 32 hour (AID 1224877). Also: nearly all actives have a fitted effect of over 55% in size. The procedure, abridged:
as §1

Experiment [16] in a line: A CellTox Green Cytotoxicity Assay to monitor cytotoxicity in HepG2 cells - 24 hour (AID 1224878). Also: nearly all actives have a fitted effect of over 45% in size. The essentials: as §5
Experiment [17] can be described thus: A CellTox Green Cytotoxicity Assay to monitor cytotoxicity in HepG2 cells - 40 hour (AID 1224879). Also: nearly all actives have a fitted effect of over 40% in size. The essentials:
as §5

Experiment [18] is described as follows: qHTS assay to identify small molecule antagonists of the estrogen related receptor (ERR) signaling pathway from Tox21 library (AID 1224848). Also: nearly all actives have a fitted effect of over 50% in size. The essentials: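 Reading was by luminescence 30 min after ONE-Glo addition. Before that, ERR cells at 2,000 per well had rested 6 h at 37 C/5% CO2 and then received pin-tooled compounds in DMSO for 18 h at 37 C.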
Experiment [19] can be described thus: qHTS assay to identify small molecule agonists of the estrogen related receptor (ERR) signaling pathway from Tox21 library (AID 1224849; calls by dose curve; also: nearly all actives have a fitted effect of over 15% in size). The conditions noted are these: ERR reporter cell line, ONE-Glo luciferase, 18 h; at 92.4 µM (top of the series) unless noted. The procedure, abridged: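 ERR reporter cell line (NTP) seeded, rested 6 h at 37 C/5% CO2, then pinned with Tox21 compounds in DMSO. After 18 h at 37 C, ONE-Glo luciferase luminescence was read following 30 min at room temperature.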
% is scaled to controls: 0 for no effect and ±100 for the full control effect.

With `[O-][n+]1ccc(Cl)cc1`, the Potency result in experiment [1], in [2], in [4], in [6], in experiment [7] and in experiment [8] was “inactive” in each case. Also, the Potency entry in [9], in [10], in experiment [13], in experiment [14], in experiment [15] and in [16] was “inactive” each time. In addition, the Potency entry in experiment [17] was “inactive”. For the same compound, the result in [3], in experiment [5] and in experiment [11] was inactive. Besides, the max response in experiment [12] is 17.4%.

For the compound `C=CCCC`, the Potency entry in [2], in experiment [4], in experiment [6], in [7], in experiment [8] and in experiment [9] was “inactive” throughout. Besides, the Potency result in experiment [10], in experiment [13], in experiment [14], in experiment [15], in [16] and in experiment [17] was “inactive” each time. Also, the call in [3], in [5] and in [11] was inactive. The max response in experiment [12] was 18%.

For the compound `COC(=O)Cc1cccc2ccccc12`, the Potency result in experiment [2], in experiment [6], in [7], in experiment [8], in experiment [9] and in [10] was “inactive” in each case. In addition, the Potency entry in experiment [13], in experiment [14], in experiment [15], in experiment [16] and in experiment [17] was “inactive” throughout. Moreover, the outcome in [3], in experiment [5] and in [11] was inactive. Further, in experiment [12], the max response was -1.93%.

Regarding `CCCCCCCCC(=O)OCC(C)OC(=O)CCCCCCCC` (stereo not drawn), the Potency entry in experiment [1], in experiment [2], in experiment [4], in [6], in [7] and in experiment [8] was “inactive” each time. Besides, the Potency result in [9], in [10], in experiment [13], in [14], in experiment [15] and in [17] was “inactive” throughout. In addition, the call in experiment [3] and in [11] was inactive. Also, in [12], the max response was 0.14%.

`Nc1nc(Cl)nc2c1ncn2[C@H]1C[C@H](O)[C@@H](CO)O1`: the Potency result in [1], in experiment [6], in experiment [7], in experiment [8], in experiment [9] and in experiment [10] was “inactive” in each case. Besides, the Potency entry in experiment [13], in [14], in [15] and in experiment [17] was “inactive” in each case. In [2], the Potency was 14.1 µM (active). In addition, the outcome in [5] and in experiment [11] was inactive. Besides, in experiment [12], the max response was -25.7%.

With `O=C(O)c1cc(C(=O)O)cc([N+](=O)[O-])c1`, the Potency entry in experiment [1], in experiment [2], in experiment [4], in [6], in experiment [10] and in [13] was “inactive” each time. Further, the Potency entry in experiment [14], in experiment [15] and in experiment [17] was “inactive” each time. Further, the compound was classed as inactive in [3], in experiment [5] and in experiment [11]. Also, the max response in experiment [12] was 8.3%.

As to `Nc1ccccc1Nc1ccccc1`, the Potency entry in experiment [1], in experiment [7], in [9], in [10], in experiment [13] and in experiment [14] was “inactive” each time. The Potency entry in experiment [15], in experiment [16] and in [17] was “inactive” throughout. The compound was classed as inactive in experiment [3], in [5] and in [11].

For the compound `C(/C=C/C=C/Nc1ccccc1)=Nc1ccccc1`, the Potency result in experiment [2], in experiment [4], in experiment [6], in [7], in experiment [8] and in experiment [9] was “inactive” throughout. Further, the Potency result in experiment [10], in [13], in experiment [14], in experiment [15], in experiment [16] and in [17] was “inactive” each time. The compound was classed as inactive in experiment [3], in [5] and in experiment [11]. In [12], the max response is -15.7%.

Consider `CC(C)(Cc1c[nH]c2ccccc12)NCC(O)COc1ccccc1C#N` (stereo not drawn), for which the Potency result in experiment [1], in experiment [2], in [18], in experiment [7], in experiment [8] and in [9] was “inactive” throughout. Also, the Potency result in experiment [13], in experiment [14] and in experiment [15] was “inactive” throughout. In addition, the compound was classed as inactive in experiment [3], in experiment [5] and in experiment [11]. The activity change, positive = activation in experiment [19] was -15.2% [at 42.5 µM]. For the same compound, the Potency in experiment [6] is 16.9 µM (active); in [10] it was 16.9 µM (active); in [12], 19 µM (active).

Turning to `CC(C)(O)C(=O)O`, the Potency result in [1], in [2], in experiment [4], in experiment [6], in experiment [7] and in experiment [8] was “inactive” throughout. Moreover, the Potency entry in experiment [9], in experiment [10], in [13], in experiment [14], in [15] and in experiment [16] was “inactive” each time. Further, in experiment [17], the Potency result is “inactive”. The result in experiment [3] and in [11] was inactive. Besides, the max response in experiment [12] is 6.64%.

Regarding `CCC(C(=O)O)c1ccc(N2Cc3ccccc3C2=O)cc1` (stereo not drawn), the Potency entry in experiment [1], in [4], in experiment [6], in [7], in experiment [8] and in experiment [9] was “inactive” in each case. The Potency entry in experiment [10], in experiment [13], in [14], in experiment [15] and in experiment [17] was “inactive” in each case. The outcome in experiment [3], in experiment [5] and in experiment [11] was inactive. In addition, the max response in [12] is -1.19%.

On to `CC/C=C/CCO`, for which the Potency result in experiment [2], in experiment [4], in experiment [18], in [6], in experiment [7] and in experiment [8] was “inactive” each time. Also, the Potency entry in experiment [10], in experiment [13], in experiment [14], in [15], in experiment [16] and in [17] was “inactive” each time. Further, the activity change, positive = activation in experiment [19] is 5.37%. In addition, the compound was called inactive in [5] and in [11]. Also, the max response in experiment [12] is -11.5%.

Take `O=C(O)c1cccnc1Nc1cccc(C(F)(F)F)c1`: the Potency entry in [1], in experiment [2], in experiment [4], in experiment [6], in experiment [7] and in experiment [8] was “inactive” in each case. Also, the Potency entry in experiment [9], in experiment [10], in experiment [13], in experiment [14], in [15] and in experiment [16] was “inactive” in each case. In addition, the Potency entry in experiment [17] is “inactive”. Also, in experiment [19], the activity change, positive = activation is -25.2% [at 42.5 µM]. Further, the compound was called inactive in experiment [5] and in [11]. For the same compound, the max response in experiment [12] is -4.24%.
